Bioassay records (PubChem BioAssay)
Shown are actives, neighbours in structure and some others; about 4.5% of the full set was active somewhere.
ssDAF-12 act: S. stercoralis DAF-12 nuclear receptor activators, primary screen, cell-based, luminescence, HEK293, GRIP1 co-expression, lit1-tk-luc. actives 1% (n = 370,000). Nuclear hormone receptor DAF-12 (Strongyloides stercoralis). HEK293 ssDAF-12/GRIP1 lit1-tk-luc reporter; % of 3 µM dafachronic acid response. activation, % at 6.8 µM. AID 652126, 2013;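 active = activation above the mean over all tested compounds plus 3 SD, cut at about 0.9% in these data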;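 note: 0% = DMSO-only wells and 100% = 3 µM delta7-dafachronic acid wells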
FXN GAA850 act: FXN promoter activators, primary screen, cell-based, luciferase luminescence, HEK293 lucGAA850. HEK293 lucGAA850 FXN promoter luciferase reporter, 24 h; percent of 10 µM SAHA response. AID 540364, 2011. actives 0.56% (n = 360,000). activation, % at 6 µM;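 active = activation above the average of all compounds screened plus 3 SD, cutoff fixed separately per campaign, cut at about 7.5% in these data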;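 note: 0% = DMSO wells and 100% = 10 µM SAHA wells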
DAX1 inh-1: DAX1 (NR0B1) inhibitors, primary screen, cell-based, HEK293, Gal4-DAX1, luciferase luminescence; Nuclear receptor subfamily 0 group B member 1 (Homo sapiens), P51843; actives 0.99% (n = 340,000); inhibition, % at 6.75 µM; AID 504766, 2011; HEK293 Gal4-DAX1 luciferase reporter;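 active = inhibition above the mean over all tested compounds plus 3 SD, cut at about 4.2% in these data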;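 note: 0% = DAX1-transfected cells with DMSO and 100% = empty-vector control cells with DMSO; inhibition shows as a rise in luminescence from relieved DAX1 repression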
Target sequence (P51843 207-470 limits assumed): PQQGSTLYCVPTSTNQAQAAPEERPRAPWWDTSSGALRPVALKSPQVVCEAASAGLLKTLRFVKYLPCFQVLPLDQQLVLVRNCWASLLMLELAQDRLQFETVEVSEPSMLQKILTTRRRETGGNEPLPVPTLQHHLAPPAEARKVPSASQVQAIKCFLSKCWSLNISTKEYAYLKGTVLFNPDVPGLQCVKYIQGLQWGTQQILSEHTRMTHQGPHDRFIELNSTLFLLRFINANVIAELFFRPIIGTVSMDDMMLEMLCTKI
hcDAF12 agonist: H. contortus DAF-12 nuclear receptor activators, primary screen, cell-based, luminescence, HEK293, lit1-tk-luc reporter; HEK293 hcDAF-12 lit1-tk-luc reporter; 0% DMSO, 100% Δ7-dafachronic acid; activation, % at 6.8 µM; actives 1.4% (n = 370,000); AID 652067, 2013;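 active = activation above the mean of all tested compounds plus 3 SD, cut at about 5.5% in these data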;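 note: 100% = response to 3 µM Δ7-dafachronic acid high control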
DAX1 inh-2: DAX1 (NR0B1) inhibitors on StAR promoter, primary screen, cell-based, luminescence, SF-1 (NR5A1), full-length DAX-1 | HEK293T StAR-luciferase reporter, SF-1/DAX-1 repression relief | inhibition, % at 6.8 µM | actives 1.1% (n = 370,000);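 active = inhibition above the mean over all tested compounds plus 3 SD, cut at about 3.6% in these data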;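 note: 0% = DAX-1 cells with DMSO and 100% = cells lacking DAX-1 with DMSO; higher inhibition means more luminescence from relief of DAX-1 repression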
hgDAF-12 ag: H. glycines DAF-12 receptor agonists, primary screen, cell-based, luminescence, HEK293, GAL4 fusion, UAS-luciferase; Nuclear hormone receptor DAF-12 (Heterodera glycines), GAL4 fusion; HEK293 GAL4-hgDAF12 UAS-luciferase reporter, agonist luminescence; normalized to butyrate control; activation, % at 6.8 µM; actives 1.8% (n = 370,000); AID 687014, 2013;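 active = activation above a cutoff set at the mean of all screened compounds plus 3 SD, cut at about 10% in these data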;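 note: 0% = DMSO wells and 100% = sodium butyrate wells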
* = called active by the depositor; x = no result shown; ! = a repeat was not active.

SMILES | ssDAF-12 act | FXN GAA850 act | DAX1 inh-1 | hcDAF12 agonist | DAX1 inh-2 | hgDAF-12 ag
COc1cccc(C#Cc2ccc3c(c2)O[C@H](CN(C)C)[C@@H](C)CN([C@@H](C)CO)S3(=O)=O)c1 | -0.9 | -1.0 | 0.4 | -0.3 | 1.6 | -1.5
C[C@H](c1ccccc1)N1C[C@@H](COCc2ccccc2)Oc2cc(N3CC[C@@H](O)C3)ccc2S1(=O)=O | -1.5 | x | x | -1.0 | 3.9* | 3.8
O=C(Nc1ccc(Cl)cc1)c1ccco1 | -0.4 | 2.7 | 5.2* | 2.2 | -0.3 | 3.9
Cn1c(=NC(=O)c2ccccc2[N+](=O)[O-])sc2cc(S(C)(=O)=O)ccc21 | -0.3 | 4.7 | 2.2 | 5.5 | 4.3* | 12.4*
O=C(CN1CCc2ccccc2C1)Nc1ccc(F)cc1 | -1.4 | -0.1 | 4.2* | -0.8 | 0.1 | 0.6
O=C(Nc1ccc2c(c1)OCCO2)C(c1ccncc1)n1c(=O)c(-c2ccco2)nc2ccccc21 (stereo unspecified) | -0.6 | x | x | -0.7 | -1.4 | 3.4
COc1cccc(CNC(=O)[C@H]2CCCN2C(=O)[C@H]2CCCN2C(=O)c2ccc(F)c(F)c2)c1 | -0.9 | x | x | 0.9 | 0.2 | -0.6
COc1ccc(NC(=O)c2ccccc2C)cc1 | -0.3 | 4.0 | 6.3* | 2.1 | 1.6 | 6.1
Cc1ccccc1NC(=O)C1Cc2ccccc2CN1C(=O)c1ccco1 (stereo unspecified) | -0.2 | 2.5 | 5.4* | 2.4 | 1.4 | 8.5
CCCNC(=O)c1ccc(COc2ccc(C)cc2)o1 | -1.5 | 0.6 | 1.6 | -0.2 | -0.1 | -4.3
CC(C)c1ccc(NC(=O)COC(=O)CC2CCCC2)cc1 | 0.1 | 1.5 | 0.5 | 0.0 | 1.5 | 0.1
Cc1sc2ccccc2c1CNC[C@H]1O[C@@H](n2ccc(N)nc2=O)[C@H](O)[C@@H]1O | -0.3 | -1.5 | 1.4 | 0.5 | 0.6 | 0.1
COC(=O)[C@]12C[C@H](CC(=O)NCc3cccc4ccccc34)C(=O)N(Cc3cccc4ccccc34)C1=C[C@H](C1CCCC1)O[C@@H]2C | -1.4 | x | x | -2.2 | -1.2 | -1.5
Cc1ccc(NC(=O)COC(=O)CC2CC3CCC2C3)cc1S(=O)(=O)N1CCOCC1 (stereo unspecified) | -1.6 | 0.1 | 0.3 | 0.3 | 3.6* | -1.9
NC(=O)CSc1nc(C2CC2)nc2sc3c(c12)CCCC3 | -1.1 | 4.8 | 5.6* | 1.9 | 0.8 | 11.7*
CCOC(=O)c1nn(-c2ccc(C)c(C)c2)cc1O | -0.7 | 1.8 | 2.2 | 4.7 | 2.6 | 12.9*
COc1ccccc1NC(=O)c1ccc2c(=O)n3c(nc2c1)CCC3 | -0.9 | 1.1 | -0.1 | 0.2 | 0.4 | 1.5
CC1=C(C(=O)O)CC(S(=O)(=O)O)C1(C)C (stereo unspecified) | 0.0 | -0.9 | 1.5 | 0.4 | 3.7* | 1.4
COc1ccc(S[C@]2(C(=O)N3CCOCC3)CC(=O)N(P(=O)(OC)OC)[C@@H]2c2ccc(OC)cc2)cc1 | -0.5 | x | x | -1.6 | -1.7 | -1.5
O=C1c2ccccc2C(=O)N1CN(C(=O)COc1ccc(Cl)cc1Cl)c1cccc(F)c1 | 0.1 | 0.8 | 0.1 | 5.9* | 1.4 | 1.7
CCOC(=O)[C@@]12CN(C(=O)OC(C)(C)C)CC=C1N(Cc1ccc(OC)cc1)C(=O)[C@H]2CC(=O)NCc1cccc2ccccc12 | -1.2 | x | x | -2.8 | -0.1 | -2.9
FC(F)(F)Oc1ccc(Cn2ccc3ccc(-c4ccc5ccn(Cc6ccccc6)c5c4)cc32)cc1 | -0.6 | x | x | 0.0 | -1.4 | 0.7
C=CCOC(=O)N1CCN(C(=O)c2ccc3c(c2)nc(C)n3C2CCCC2)CC1 | -1.3 | x | x | -0.8 | -0.5 | -2.8
CCCCC[C@@H](C)N1C[C@@H](COCc2ccccc2)Oc2cc(N3CC[C@H](N(C)C)C3)ccc2S1(=O)=O | -1.1 | x | x | 0.1 | 4.1* | 0.7
Oc1c(/C=N/c2ncn[nH]2)ccc2ccccc12 | 1.2* | -2.2 | 0.1 | 1.9 | -0.3 | -0.5
SMILES | ssDAF-12 act | FXN GAA850 act | DAX1 inh-1 | hcDAF12 agonist | DAX1 inh-2 | hgDAF-12 ag
Cc1ccc(C2=NNC(=Nc3ccc(F)cc3)SC2)cc1 | -0.6 | 3.4 | 0.2 | 5.7* | 0.4 | 10.9*
O=S(=O)(Nc1cccc(S(=O)(=O)N2CCCC2)c1)c1cccc(Br)c1 | -0.9 | 1.1 | -0.5 | 0.5 | -1.9 | 0.3
O=C(Nc1ccc(Cl)c(Cl)c1)Nc1ccccc1C(=O)O | -0.1 | -1.8 | -1.9 | 4.3 | 4.1* | 1.8
CC(C)c1ccc(/C=C2\SC(=O)N(CC(=O)NC3CCS(=O)(=O)C3)C2=O)cc1 (stereo unspecified) | -1.2 | 2.4 | 0.0 | 2.0 | 2.9 | 10.9*
CCC(CC)c1nnc(NC(=O)Cc2c[nH]c3ccccc23)s1 | 0.1 | 2.5 | -2.0 | 1.7 | 1.0 | -0.8
COC(=O)c1ccc2nc(-c3ccc(F)cc3)c(Cc3cccc(F)c3)n2c1 | -0.8 | x | x | -2.8 | 0.3 | -1.5
CCOC(=O)c1c(C)[nH]c(C(=O)OCC(=O)N(C)CC(=O)Nc2ccccc2Cl)c1C | 1.0* | -0.4 | -0.9 | 3.0 | -3.1 | 2.3
Nc1c(C(=O)O)sc2nc3c(cc12)CCCC3 | 0.9 | -0.8 | x | 2.4 | 0.2 | 1.1
CCCCC[C@@H](C)N1C[C@@H](COCc2ccccc2)Oc2cc(N3CCC[C@H]3CO)ccc2S1(=O)=O | 0.9* | x | x | 0.6 | -0.9 | 0.9
Cc1ccccc1NC(=S)c1nc2ccccc2[nH]1 | 1.2* | 6.2 | 0.3 | 5.8* | -0.2 | 8.1
COCCNC(=S)N(C)[C@H]1C[C@H]2c3[nH]c4c(-c5ccc6c(c5)OCO6)cccc4c3CCN2C(=O)[C@H]1[C@H](C)O | -1.1 | x | x | -1.3 | -1.5 | -2.1
COc1ccc(N(CC(=O)NCCc2cccc(C)c2)S(=O)(=O)c2c(C)noc2C)cc1 | x | -1.4 | 0.1 | x | x | x
COc1ccc(CN2C(=O)c3ccccc3C2c2nnnn2Cc2ccccc2)cc1 (stereo unspecified) | -1.7 | x | x | -0.5 | 0.4 | -2.3
CCN(CC)CCNC(=O)c1cc2c(=O)n(C)c3ccccc3c2n1C | -0.4 | 5.4 | 2.8 | -1.5 | 4.2* | 3.7
O=C(Cn1nnc(-c2ccc(N3CCOCC3)cc2)n1)c1ccccc1 | -1.1 | x | x | -2.3 | 0.7 | 1.4
Cc1cc(NC(=O)c2noc3c2CCCCC3)no1 | x | 2.1 | 1.1 | x | x | x
